Active and inactive are the calls of the source. How the source made its calls: active means hit-call score of the fitted dose curve at least 0.9, where 1 is the maximum; inactive means score below 0.9.
Tests used:
[1] = BSK_LPS_PGE2: BioMAP Diversity Plus: LPS Assay for Prostaglandin E2 (PGE2) Biomarker Activity (AID 2283082); settings: primary human HUVEC with PBMC; actives raise or lower the signal;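 on AC50: secreted prostaglandin E2 measured by ELISA in LPS-stimulated co-culture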
How it was run: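 Endpoint derived from bidirectional curve fitting versus DMSO of ELISA-measured PGE2 in LPS-stimulated human primary vascular co-culture (HUVEC with PBMC) harvested at 24 h.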

[2] = read-out: Macrophage colony-stimulating factor (MCSF), CSF1 (gene 1435); test: BSK_LPS_MCSF: BioMAP Diversity Plus: LPS Assay for Macrophage colony-stimulating factor (MCSF) Biomarker Activity (AID 2283083); settings: primary human HUVEC with PBMC; actives raise or lower the signal
How it was run: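 HUVEC–PBMC co-culture, M-CSF measured by ELISA 24 h after chemical dosing. Fitted in both directions relative to DMSO as negative control; overt cytotoxicity assessed by SRB total-protein staining in parallel cultures.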

[3] = read-out: Tissue Factor, F3 (gene 2152); test: BSK_LPS_TissueFactor: BioMAP Diversity Plus: LPS Assay for Tissue Factor Biomarker Activity (AID 2283084); settings: primary human HUVEC with PBMC; actives raise or lower the signal
How it was run: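 Human umbilical vein endothelial cells co-cultured with PBMC were dosed with compound. Cell-surface CD142 was measured by ELISA 24 h later. Activity was fitted bidirectionally against DMSO, with SRB total-protein staining in parallel cultures for cytotoxicity.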

[4] = read-out: Tumor necrosis factor (Homo sapiens) (UniProt P01375); test: BSK_LPS_TNFa: BioMAP Diversity Plus: LPS Assay for Tumour Necrosis Factor alpha (TNFa) Biomarker Activity (AID 2283085); settings: primary human HUVEC with PBMC; actives raise or lower the signal
How it was run: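 Primary human vascular co-culture of HUVEC and PBMC; TNFa ELISA 24 h after treatment, analysed as increase or decrease relative to DMSO control.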

[5] = read-out: Vascular cell adhesion molecule 1 (VCAM1), VCAM1 (gene 7412); test: BSK_LPS_VCAM1: BioMAP Diversity Plus: LPS Assay for Vascular cell adhesion molecule 1 (VCAM1) Biomarker Activity (AID 2283086); settings: primary human HUVEC with PBMC; actives raise or lower the signal
How it was run: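 Primary human vascular co-culture (umbilical vein endothelium plus PBMC) stimulated with LPS received chemical; 24 h later VCAM-1 was read by ELISA. Overt cytotoxicity was assessed by sulforhodamine B staining of parallel cultures at the same time point.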

CD38, CD38 (gene 952) = test: BSK_SAg_CD38: BioMAP Diversity Plus: SAg Assay for CD38 Biomarker Activity (AID 2283087); settings: primary human HUVEC with PBMC; actives raise or lower the signal
How it was run: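 Fluorescence ELISA of cell-surface CD38 served as the read-out, with either increase or decrease fitted against DMSO controls. Cells were a human umbilical vein endothelium plus PBMC co-culture under SEB/TSST-1 stimulation, measured 24 h after dosing.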

CD40, CD40 (gene 958) = test: BSK_SAg_CD40: BioMAP Diversity Plus: SAg Assay for CD40 Biomarker Activity (AID 2283088); settings: primary human HUVEC with PBMC; actives raise or lower the signal
How it was run: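 HUVEC plus PBMC co-culture, superantigen-activated, with CD40 read by ELISA 24 h after dosing. Curves fitted in both directions against DMSO. Overt cytotoxicity checked by parallel SRB total-protein staining.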

CD69, CD69 (gene 969) = test: BSK_SAg_CD69: BioMAP Diversity Plus: SAg Assay for CD69 Biomarker Activity (AID 2283089); settings: primary human HUVEC with PBMC; actives raise or lower the signal;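 on AC50: cell surface CD69 protein quantified by ELISA with fluorescence detection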
How it was run: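 HUVEC co-cultured with PBMC were dosed with chemical, and CD69 was measured by ELISA with fluorescence read-out 24 h later. Bidirectional curve fitting used DMSO as negative control and activity baseline.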

[6] = read-out: Monocyte Chemoattractant Protein-1 (MCP1), CCL2 (gene 6347); test: BSK_SAg_MCP1: BioMAP Diversity Plus: SAg Assay for Monocyte Chemoattractant Protein-1 (MCP1) Biomarker Activity (AID 2283090); settings: primary human HUVEC with PBMC; actives raise or lower the signal
How it was run: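 MCP-1 levels in the endothelial–PBMC SAg co-culture were quantified by ELISA at 24 h post-dosing; both increases and decreases versus DMSO scored. Cytotoxicity monitored by SRB total protein in parallel cultures.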

[7] = read-out: E-selectin (Homo sapiens) (UniProt P16581); test: BSK_SAg_Eselectin: BioMAP Diversity Plus: SAg Assay for Eselectin Biomarker Activity (AID 2283091); settings: primary human HUVEC with PBMC; actives raise or lower the signal
How it was run: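 Human umbilical vein endothelial cells co-cultured with peripheral blood mononuclear cells, SAg system. E-selectin is measured by ELISA 24 h after dosing and fitted bidirectionally against DMSO. Cytotoxicity is checked by SRB staining of parallel cultures.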

[8] = read-out: Monokine induced gamma interferon (MIG), CXCL9 (gene 4283); test: BSK_SAg_MIG: BioMAP Diversity Plus: SAg Assay for Monokine induced gamma interferon (MIG) Biomarker Activity (AID 2283092); settings: primary human HUVEC with PBMC; actives raise or lower the signal
How it was run: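 HUVEC plus human PBMC co-culture, chemicals dosed and MIG (CXCL9) quantified by ELISA at 24 h. Bidirectional curve fitting against DMSO as negative control and baseline, so both gain and loss of signal count as activity.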

[9] = BSK_SAg_PBMCCytotoxicity: PBMC Cytotoxicity Assessment in the BioMAP Diversity Plus: SAg Assay (AID 2283093); settings: primary human HUVEC with PBMC;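 further: PBMC viability measured as Alamar Blue reduction fluorescence at 546/580 nm; fitted both ways against DMSO so a hit may be loss or gain of signal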;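 on AC50: PBMC superantigen activated with SEB plus TSST-1 one hour after compound addition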
How it was run: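 Human umbilical vein endothelial cells co-cultured with PBMC; PBMC (75,000/well) pre-treated with compound 1 h, then activated with SEB and TSST-1 (20 ng/mL final each) for 90 h. Alamar Blue added 6 h, fluorescence 546/580 nm; bidirectional fit versus DMSO.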

[10] = read-out: Interleukin-8 (IL8), CXCL8 (gene 3576); test: BSK_SAg_IL8: BioMAP Diversity Plus: SAg Assay for Interleukin-8 (IL8) Biomarker Activity (AID 2283094); settings: primary human HUVEC with PBMC; actives raise or lower the signal
How it was run: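 In this co-culture of human umbilical vein endothelium with peripheral blood mononuclear cells, IL-8 is assayed by ELISA at 24 h. DMSO serves as baseline for bidirectional curve fitting.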

[11] = BSK_SAg_Proliferation: Cell Proliferation Assessment in the BioMAP Diversity Plus: SAg Assay (AID 2283095); settings: primary human HUVEC with PBMC;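 further: relative cell number as total protein by SRB absorbance in sub-confluent culture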
How it was run: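 Readout is SRB-stained protein (560 nm) in a primary human HUVEC and PBMC co-culture; sub-confluent cultures are read at 96 h. Activity is fitted bidirectionally using DMSO as baseline.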

[12] = BSK_SAg_SRB: Viability Assessment in the BioMAP Diversity Plus: SAg Assay (AID 2283096); settings: primary human HUVEC with PBMC;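 further: cells read one day after compound addition; hits may be either gain or loss of signal compared with DMSO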
How it was run: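 Endothelial/PBMC primary human co-culture; compound 24 h; fix 10% TCA, stain 0.1% SRB, A560; protein content as cytotoxicity proxy; bidirectional curve fit, DMSO = baseline.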

Measured: AC50

Tumor necrosis factor (Homo sapiens), sequence (P01375 whole entry, looked up): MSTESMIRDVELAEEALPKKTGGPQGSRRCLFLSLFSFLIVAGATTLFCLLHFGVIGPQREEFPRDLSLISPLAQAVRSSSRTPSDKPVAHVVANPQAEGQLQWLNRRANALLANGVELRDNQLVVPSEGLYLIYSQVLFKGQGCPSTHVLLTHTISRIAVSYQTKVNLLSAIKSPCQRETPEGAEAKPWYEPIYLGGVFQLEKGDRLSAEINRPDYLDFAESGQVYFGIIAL
E-selectin (Homo sapiens), sequence (P16581 whole entry, looked up): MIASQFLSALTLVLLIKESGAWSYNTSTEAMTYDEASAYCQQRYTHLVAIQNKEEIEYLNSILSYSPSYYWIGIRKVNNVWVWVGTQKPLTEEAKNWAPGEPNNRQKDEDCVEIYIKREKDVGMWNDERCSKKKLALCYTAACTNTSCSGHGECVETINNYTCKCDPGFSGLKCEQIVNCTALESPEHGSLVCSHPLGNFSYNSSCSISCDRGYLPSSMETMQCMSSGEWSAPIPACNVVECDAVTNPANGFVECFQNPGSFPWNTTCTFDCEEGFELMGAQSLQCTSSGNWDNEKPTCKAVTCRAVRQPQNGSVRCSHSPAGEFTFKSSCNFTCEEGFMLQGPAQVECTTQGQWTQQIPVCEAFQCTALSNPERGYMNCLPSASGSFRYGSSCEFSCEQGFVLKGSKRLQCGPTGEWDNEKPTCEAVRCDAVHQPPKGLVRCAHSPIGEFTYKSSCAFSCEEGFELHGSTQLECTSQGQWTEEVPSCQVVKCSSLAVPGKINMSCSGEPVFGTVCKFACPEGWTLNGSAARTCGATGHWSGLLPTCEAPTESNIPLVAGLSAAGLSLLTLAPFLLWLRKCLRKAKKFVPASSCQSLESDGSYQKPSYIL

CCCCN(CCCC)CCCC
inactive: all assays above

C[C@]12C=CC(=O)C=C1CC[C@@H]1[C@@H]2C(=O)C[C@@]2(C)[C@H]1CC[C@]2(O)C(=O)CO
inactive: all assays above

CCCc1cc(=O)[nH]c(=S)[nH]1
inactive: all assays above

c1cc(-c2ccncc2)ccn1
inactive: all assays above

CCCCCCCCCCC
inactive: all assays above

CC(C)(C)c1cc(O)c(C(C)(C)C)cc1O
inactive: [2] | [3] | CD38, CD38 (gene 952) | [8] | [10] | [12]
active: [1] 9.44 µM | [4] 1.43 µM | [5] 8.05 µM | CD40, CD40 (gene 958) 11.7 µM | CD69, CD69 (gene 969) 5.55 µM | [6] 5.94 µM | [7] 7.31 µM | [9] 8.8 µM | [11] 27.8 µM

CCc1c(C(=O)NN2CCCCC2)nn(-c2ccc(Cl)cc2Cl)c1-c1ccc(Br)cc1
inactive: [3] | [4]
active: [1] 15.3 µM | [2] 20 µM | [5] 6.19 µM | CD38, CD38 (gene 952) 11.5 µM | CD40, CD40 (gene 958) 12.2 µM | CD69, CD69 (gene 969) 10.3 µM | [6] 8.24 µM | [7] 12.3 µM | [8] 9.99 µM | [9] 11.8 µM | [10] 7.03 µM | [11] 7.06 µM | [12] 8.32 µM

CCCCCCC(=O)OCC
inactive: all assays above

CNC(=O)[C@H]1O[C@@H](n2cnc3c(NCc4cc(Cl)ccc4OCc4cc(C)no4)ncnc32)[C@H](O)[C@@H]1N
inactive: all assays above

FC(F)(F)C(F)(F)C(F)(F)C(F)(F)C(F)(F)C(F)(F)CCI
inactive: all assays above

CC(=O)Oc1ccccc1C(=O)O
active: [1] 3.25 µM
inactive: all other assays above

CCCCOC(=O)CCCCCCCCC(=O)OCCCC
inactive: all assays above

CC(C)c1ccc(C(=O)N=C(N)N)cc1S(C)(=O)=O
inactive: all assays above

CCCCc1ccc2c(n1)[C@@H](c1ccc(OC)cc1C[C@H](C)C(=O)O)[C@H](C(=O)O)[C@H]2c1ccc2c(c1)OCO2
inactive: all assays above

Cc1cc(=O)[nH]c(=S)[nH]1
inactive: all assays above

CCCCCCCCCCCCCO
active: [5] 34.7 µM | CD38, CD38 (gene 952) 31.1 µM | CD40, CD40 (gene 958) 29.8 µM | [6] 31.5 µM | [7] 36.4 µM | [9] 33.2 µM | [10] 38 µM | [12] 37.5 µM
inactive: [1] | [2] | [3] | [4] | CD69, CD69 (gene 969) | [8] | [11]

CCOC(=O)C(C)(C)Oc1ccc(Cl)cc1
inactive: all assays above
